Compound activity deposited in PubChem by National Center for Advancing Translational Sciences (NCATS).
ALDH1A1 block: blocks purified human ALDH1A1 activity. AID 1030. 7.3% of 220,000 active. Purified ALDH1A1, NADH fluorescence, propionaldehyde substrate. Potency, µM (doses to about 75.3 µM), for the others: at the highest dose activity, negative = inhibition, usual class: inhibitors;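 note: potency is the fitted concentration of half-maximal effect; plate controls were no enzyme wells and a reference inhibitor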
Target sequence (P00352 whole entry, looked up): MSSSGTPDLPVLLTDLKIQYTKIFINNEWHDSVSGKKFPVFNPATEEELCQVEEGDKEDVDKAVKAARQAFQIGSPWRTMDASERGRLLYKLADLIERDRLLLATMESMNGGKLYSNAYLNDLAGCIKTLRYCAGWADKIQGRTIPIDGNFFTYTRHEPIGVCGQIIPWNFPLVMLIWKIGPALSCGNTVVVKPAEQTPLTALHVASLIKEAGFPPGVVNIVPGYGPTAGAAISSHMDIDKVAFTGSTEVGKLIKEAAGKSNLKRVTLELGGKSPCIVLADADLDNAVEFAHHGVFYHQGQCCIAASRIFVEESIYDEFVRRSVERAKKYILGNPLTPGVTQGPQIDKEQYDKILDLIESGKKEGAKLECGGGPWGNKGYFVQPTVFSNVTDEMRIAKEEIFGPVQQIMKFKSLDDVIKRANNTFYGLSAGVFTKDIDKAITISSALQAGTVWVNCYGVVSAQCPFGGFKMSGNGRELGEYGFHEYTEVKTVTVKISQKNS
IMPase inh: IMPase inhibition in cells. CHO-M1 cells, IP1 accumulation, HTRF TR-FRET ratio. 120,000 tested, under 10 active. AID 901. inhibition (IP1 accumulation), % at 46.1 µM; active = well fitted curve in the direction sought with a large enough effect in the signal ratio, not every such curve was filed as active; inconclusive = small, poorly fitted or top-dose-only effect, or a change in a side signal; inactive = no such curve, though single readings can be large or run the other way; the % refers to the signal ratio;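 note: cells stimulated with carbachol in lithium chloride buffer; plate controls were DMSO basal wells for no effect and reference inhibitor wells for full effect; higher means more IMPase inhibition seen as more IP1 and lower FRET ratio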
Target sequence (P97697 whole entry, looked up): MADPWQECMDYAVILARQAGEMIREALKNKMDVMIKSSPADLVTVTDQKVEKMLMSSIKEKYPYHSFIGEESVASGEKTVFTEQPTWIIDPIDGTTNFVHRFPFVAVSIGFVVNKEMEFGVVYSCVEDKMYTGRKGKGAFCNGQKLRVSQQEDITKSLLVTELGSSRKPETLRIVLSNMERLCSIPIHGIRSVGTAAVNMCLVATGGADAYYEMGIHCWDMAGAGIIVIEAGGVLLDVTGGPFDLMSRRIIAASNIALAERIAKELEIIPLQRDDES
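Seeded CHO-M1 cells were dosed with compound at up to 46 uM, stimulated with carbachol for 30 min, then lysed in IP-One detection reagents. Higher IP1 lowers the TR-FRET signal.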
PNC assembly inh: inhibitors of perinucleolar compartment assembly; PC3M PTB-GFP, PNC prevalence imaging, 16 h; stronger effect = lower value; activity change (PNC), negative = inhibition, % at 10 µM; 3.1% of 140,000 active; AID 2417;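 active = readout at or below -70, meaning at least 70% loss of cells showing the perinucleolar compartment, a nuclear body marking cancer cells; inconclusive = readout between -30 and a set limit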;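 note: plate controls were DMSO wells for no effect and camptothecin positive control wells for full effect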
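Read-out is percentage of cells bearing a perinucleolar compartment, from automated 20x imaging of fixed, Hoechst-stained PC3M PTB-GFP cells. Cells were seeded 4 h, then exposed 16 h to compound (23 nl of library stock) in duplicate plates.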
LMNA splice mod: LMNA splicing modulation; HeLa LMNA splicing GFP/RFP minigene ratio, 48 h; Potency, µM (series often up to 46.1 µM), for the others: at the top dose ratio change, negative = inhibition, usual class: inhibitors; 0.01% of 200,000 active; AID 1487; active = well fitted inhibition curve with a large enough effect in the signal ratio, with a control signal flat, not every such curve was filed as active; inconclusive = small, poorly fitted or top-dose-only effect, or effect the other way, or a change in a side signal; the % refers to the signal ratio; note: potency is the fitted concentration of half-maximal effect
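S3 HeLa cells stably expressing lamin A-EGFP splicing minigene plus DsRed2, 600 cells/well, 48 h compound exposure at 37C. Laser-scanning cytometry; analysed as GFP (500-530 nm)/RFP (575-640 nm) total intensity ratio; 0.5% DMSO vehicle.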
HPGD inh: blocks human HPGD enzyme activity | P15428 | purified HPGD, NADH fluorescence kinetic, PGE2 substrate | Potency, µM, for inactives: at the highest dose activity change, negative = inhibition, actives largely listed as inhibitors | 4.3% of 150,000 active; note: potency is the fitted concentration of half-maximal effect
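20 nM HPGD preincubated 15 min at room temperature with compound in 50 mM Tris-HCl pH 8, 0.01% Tween 20. Started with 1 mM NAD+ and 30 uM prostaglandin E2; NADH fluorescence (360/450 nm) read 5 times over 30-s intervals, last minus first.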
KinaseGlo FLuc: counter-screen: inhibitors of Kinase-Glo firefly luciferase; Potency, µM (doses to about 38.3 µM), inactives show top-dose activity change, negative = inhibition, hits mostly inhibitors; Kinase-Glo luciferase, ATP luminescence, 8 min; 0.28% of 200,000 active; active = well fitted inhibition curve with a large enough effect; inconclusive = small, poorly fitted or top-dose-only effect; note: potency is the fitted concentration of half-maximal effect; nearly all actives have a fitted effect of over 60% in size
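Light output from Kinase-Glo luciferase with luciferin and 10 uM ATP in 50 mM imidazole pH 7.2, KCl, MgCl2, Tween 20, BSA; compound pin-delivered, 8-min ambient incubation, then luminescence read.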
Starred values were filed as active, the others as inactive; ? = inconclusive; / = not tested or not shown; [ ] = another dose, or the depositor's remark. A selection: hits, their analogues and other compounds. The true share with any hit is near 10%. Unless noted, calls come from the whole dose curve; as a rule, active = well fitted inhibition curve with a large enough effect (not every such curve was filed as active); inconclusive = small, poorly fitted or top-dose-only effect, or another doubt; inactive = no such curve, though single readings can be large or run the other way. Unless noted, % is set by controls: 0 for no effect and ±100 for the full control effect.

SMILES	ALDH1A1 block	IMPase inh	PNC assembly inh	LMNA splice mod	HPGD inh	KinaseGlo FLuc
Cn1c(SCc2ccc(C(F)(F)F)cc2)nc2c([nH]c3ccccc32)c1=O	/	/	/	10%[46 µM]	/	/
CC(=C\c1ccccc1)/C=C1/SC(=S)N(C(C(=O)O)C(C)C)C1=O (centres undefined)	-5%	/	/	?	/	5%
Cc1ccc(C2=NN(CCC(=O)NCCc3cccc(C)c3)C(=O)CC2)cc1	/	/	/	3%[46 µM]	/	/
COC(=O)C1C2C=CC3(CN(Cc4cccs4)C(=O)C13)O2 (centres undefined)	-10%	0	-5	-6%	-8%	5%
N#Cc1c(NC(=O)/C=C/c2ccco2)sc2c1CCCC2	32µM*	-8	-112*	?	?	2%
CCCS(=O)(=O)N1CCN(C(=O)COc2ccc(-c3ccccc3)cc2)CC1	?	-7	-88*	-10%	-11%	1%
Cc1cc(C(=O)Nc2ccccc2)oc1C	?	1	44	-1%	?	13µM*
CCC(C)NC(=O)C1CCC(=O)N(c2cc(OC)c(OC)c(OC)c2)C1c1ccc(OC)cc1 (centres undefined)	-4%	?	-100*	-7%	-11%	-1%
Cc1nn(-c2ccccc2)c2c1C1(C(=O)N(C)c3ccccc31)C(C#N)=C(N)O2 (centres undefined)	?	12	?	3%	-1%	-1%
CC(C)C[C@@H](CC(=O)N[C@H](CC(=O)N[C@@H]1CCCC[C@H]1C(=O)N[C@H](CC(=O)N[C@@H](CCC(=O)O)CC(=O)O)CC(C)C)C(C)C)NC(=O)[C@@H]1CNCC[C@H]1N	?	/	/	/	-3%	2%
CC1CCN(C(=O)c2cc(F)c(F)cc2Cl)CC1	3%	9	-100*	-9%	13µM*	2%
CC(C)C(NC(=O)C12CC3CC(CC(C3)C1)C2)C(=O)NC1=NCCS1 (centres undefined)	-3%	4	33	-5%	-16%	0%
COC(=O)c1sc(NC(=O)c2ccoc2C)nc1C	-4%	-9	3	-7%	-22%	7.9µM*
COc1ccc(/C=N/NC(=O)c2cccnc2)cc1COc1ccc([N+](=O)[O-])c(C)c1	10µM*	/	/	/	/	/
O=c1nc2n(c3c4c(sc13)CCC4)CCC2	18µM*	7	23	0%	-20%	-9%
O=C(NCCc1csc(-c2ccc(F)cc2)n1)C(=O)Nc1ccc(Cl)cc1	/	/	/	9%[46 µM]	/	/
COc1ccc2c(c1O)C(=O)c1ccccc1C2=O	9%	/	/	/	/	/
CCN(CC)S(=O)(=O)c1ccc(N2CCOCC2)c(NC(=O)c2ccc(F)cc2)c1	?	/	/	-9%[46 µM]	/	1%
CCN(CC)S(=O)(=O)N1CCC(C(=O)NCCC2=CCCCC2)CC1	2.5µM*	/	/	/	/	-1%
Cn1c(=O)c(-c2cc(F)cc(F)c2)nc2cnc(N3CCOCC3)nc21	1%	/	/	8%	/	/
CN1CCN(/N=C/c2nc(-c3ccccc3Cl)n3ccccc23)CC1	-6%	-1	-28	-6%	-14%	0%
O=C(c1ccncc1)N1CCC2(CCN(Cc3nccs3)CC2)CC1	7%	/	/	/	-3%	-1%
Cc1c(C(=O)N2CCN(S(C)(=O)=O)CC2)oc2ccccc12	?	7	-19	5%	-1%	-3%
COc1cc(NC(=O)CCc2c(C)nn(-c3ccc4nnc(C)n4n3)c2C)cc(OC)c1OC	/	/	/	2%[46 µM]	/	/
COc1ccccc1C(=O)OCc1cc(=O)n2nc(C(C)C)sc2n1	/	/	/	-4%[46 µM]	/	/
SMILES	ALDH1A1 block	IMPase inh	PNC assembly inh	LMNA splice mod	HPGD inh	KinaseGlo FLuc
COc1ccc(OC2C(O)COC2/C=C/C#Cc2ccc(F)cc2F)cc1 (centres undefined)	5%[13.5 µM]	/	/	/	/	/
Cc1ccc(NS(=O)(=O)c2cc([N+](=O)[O-])ccc2NNC(=S)Nc2cc(C)ccc2C)c(C)c1	2.8µM*	/	?	?	7.9µM*	-15%
O=C1C2C(C(=O)N1/N=C/c1cccc([N+](=O)[O-])c1)C1C=CC2C12CC2 (centres undefined)	16µM*	/	?	4%	16µM*	-9%
S=C(Nc1ccc(Cl)cc1Cl)Nn1cnnc1	5%	/	?	-11%	7.9µM*	2%
C/C(=N\NC(=O)c1ccccc1O)c1ccc(Br)s1	-14%	3	-26	?	32µM*	-28%
CCN(CC)c1nc2n(c(=S)n1)CCS2	9%	2	-88*	1%	-13%	-4%
O=C(Cn1ncc(Cl)c(Cl)c1=O)N1CCOCC1	-3%	/	/	?	/	0%
CC(C)OC(=O)Nc1ccc(Oc2c(F)c(F)c(F)c(F)c2F)cc1	6%	4	18	5%	-8%	2%
COc1ccc(C(C)=O)cc1COC(=O)CCCN1C(=O)c2ccccc2C1=O	3.5µM*	/	/	-6%[46 µM]	/	0%
NC(=O)/C(=N\O)c1ccccc1	10%	-10	27	0%	2%	-1%
CN(C)C(CNC(=O)c1ccc(NC(=O)CC#N)cc1)c1ccccc1 (centres undefined)	-9%	/	/	-18%[9.22 µM]	/	-3%
COc1cc(NS(=O)(=O)c2c(C(=O)N3CCCCC3)c(C)n(C)c2C)cc(OC)c1OC	/	/	/	27%[46 µM]	/	/
COc1ccc(-n2c(SCC(=O)Nc3ncc(Cl)cc3Cl)nc3ccccc32)cc1	-1%	/	/	?	/	1%
CCOC(=O)c1cnc(SC)nc1Oc1cccc(NC(=O)c2ccc(Cl)cc2)c1	19%	6	7	0%	-6%	8%
COC(=O)Cc1ccc(NC(=S)Nc2cccc(C)n2)cc1	14%	/	/	/	/	1%
c1ccc(CCc2nn3c(Cn4nnc5ccccc54)nnc3s2)cc1	3.5µM*	2	-18	18%	10µM*	-2%
CCOC(=O)N1CC=C2C(C#N)=C(N)C(C#N)(C#N)[C@H](c3cccs3)C2C1 (some centres undefined)	-6%	4	-100*	-10%	-12%	0%
COc1ccc2c(c1)[N+](=O)C(/C(C)=N/NC(N)=S)=C(C)[N+]2=O	3.2µM*	/	/	/	-19%	-5%[7.66 µM]
COc1ccc(C(=O)Nc2ccc3c(c2)Cc2ccccc2-3)cc1	?	-10	?	3%	?	-1%
Cc1cc(C)c(C#N)c(SCC(=O)N(C)C2CCCCC2)n1	18µM*	6	?	?	-26%	-1%
